# Assay results: ChEMBL document CHEMBL3988442, “University of Dundee, Small-Polar-MMV Screening Library” (2021)
# For part of these data: Potency and affinity values are given separately.
# What was measured:
# Design in all cases: scale not given: direction of the effect not stated beside the values
# [1] = biological target: Protein translocase subunit SecA (Escherichia coli (strain K12)) (UniProt P10408); assay: Assay to Identify E. coli SecA ATPase Inhibitors; assay type: functional; conditions: 30 µM
# Sequence of Protein translocase subunit SecA (Escherichia coli (strain K12)) (P10408 whole entry): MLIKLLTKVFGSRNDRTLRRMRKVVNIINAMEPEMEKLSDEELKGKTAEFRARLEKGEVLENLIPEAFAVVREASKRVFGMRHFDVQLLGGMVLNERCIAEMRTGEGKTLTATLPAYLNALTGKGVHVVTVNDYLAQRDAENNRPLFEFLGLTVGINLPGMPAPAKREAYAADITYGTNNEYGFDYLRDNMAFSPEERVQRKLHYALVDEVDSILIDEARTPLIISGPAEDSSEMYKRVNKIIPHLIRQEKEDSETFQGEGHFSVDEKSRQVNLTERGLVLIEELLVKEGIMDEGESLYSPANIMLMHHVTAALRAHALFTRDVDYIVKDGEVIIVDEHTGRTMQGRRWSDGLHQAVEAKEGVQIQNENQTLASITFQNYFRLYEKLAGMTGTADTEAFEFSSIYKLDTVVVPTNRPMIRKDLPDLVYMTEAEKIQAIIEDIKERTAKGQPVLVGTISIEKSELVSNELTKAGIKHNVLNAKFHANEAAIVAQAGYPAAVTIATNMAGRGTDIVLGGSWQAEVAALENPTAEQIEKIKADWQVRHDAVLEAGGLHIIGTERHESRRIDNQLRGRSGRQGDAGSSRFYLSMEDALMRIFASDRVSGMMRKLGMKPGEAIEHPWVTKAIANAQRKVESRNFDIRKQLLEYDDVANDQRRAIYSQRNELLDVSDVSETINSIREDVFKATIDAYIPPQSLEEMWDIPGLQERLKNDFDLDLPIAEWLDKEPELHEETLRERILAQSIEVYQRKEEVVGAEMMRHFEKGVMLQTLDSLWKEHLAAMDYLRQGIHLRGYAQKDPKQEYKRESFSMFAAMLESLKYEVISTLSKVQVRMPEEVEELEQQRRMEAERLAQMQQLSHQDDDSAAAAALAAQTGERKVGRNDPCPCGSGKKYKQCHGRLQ
# [2] = biological target: T1, Ubiquitin-activating enzyme e1, putative (Leishmania donovani (strain BPK282A1)) (UniProt E9BSI1); assay: Leishmania donovani Ubiquitin Activating Enzyme (LdE1); assay type: functional; conditions: 30 µM
# T1 sequence (whole entry): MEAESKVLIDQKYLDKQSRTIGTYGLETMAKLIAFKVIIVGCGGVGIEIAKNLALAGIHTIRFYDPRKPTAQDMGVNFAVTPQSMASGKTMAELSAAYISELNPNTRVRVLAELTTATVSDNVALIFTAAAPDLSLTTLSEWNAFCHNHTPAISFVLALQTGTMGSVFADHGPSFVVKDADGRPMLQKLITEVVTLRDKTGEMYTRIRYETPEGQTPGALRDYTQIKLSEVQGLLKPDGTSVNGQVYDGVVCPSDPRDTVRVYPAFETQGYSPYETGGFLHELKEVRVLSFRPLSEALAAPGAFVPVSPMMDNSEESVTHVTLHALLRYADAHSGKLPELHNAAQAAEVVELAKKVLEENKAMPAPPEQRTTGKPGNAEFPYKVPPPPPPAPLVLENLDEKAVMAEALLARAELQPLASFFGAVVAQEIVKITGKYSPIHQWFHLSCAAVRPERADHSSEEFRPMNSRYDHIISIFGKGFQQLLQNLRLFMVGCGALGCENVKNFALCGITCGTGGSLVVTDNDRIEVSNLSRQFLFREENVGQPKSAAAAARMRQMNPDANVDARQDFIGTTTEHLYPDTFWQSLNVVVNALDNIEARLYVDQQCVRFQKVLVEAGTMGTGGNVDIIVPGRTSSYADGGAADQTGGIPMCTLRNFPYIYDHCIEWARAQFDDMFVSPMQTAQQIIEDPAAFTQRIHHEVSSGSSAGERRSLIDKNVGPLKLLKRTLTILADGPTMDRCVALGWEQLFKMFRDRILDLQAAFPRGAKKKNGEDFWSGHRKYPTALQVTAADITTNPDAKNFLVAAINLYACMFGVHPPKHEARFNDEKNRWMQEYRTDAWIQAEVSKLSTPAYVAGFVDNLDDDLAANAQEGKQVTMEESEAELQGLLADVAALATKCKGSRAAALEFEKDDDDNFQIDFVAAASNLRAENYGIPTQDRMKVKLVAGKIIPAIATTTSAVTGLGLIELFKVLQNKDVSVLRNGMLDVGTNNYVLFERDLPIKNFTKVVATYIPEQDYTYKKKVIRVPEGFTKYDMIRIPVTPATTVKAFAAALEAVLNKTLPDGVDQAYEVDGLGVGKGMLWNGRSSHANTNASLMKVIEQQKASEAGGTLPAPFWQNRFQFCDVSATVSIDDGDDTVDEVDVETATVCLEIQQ
# [3] = biological target: AMP-activated protein kinase, AMPK (Homo sapiens) (UniProt P54646+O43741+P54619+Q9UGJ0+Q9Y478+Q13131+Q9UGI9); assay: AMP-dependent Kinase enzyme assay. An in vitro enzyme assay that detects ADP turnover that is directly proportional to AMPK activity. This uses naive AMPK that is activated during the assay with MK-8722; assay type: functional; conditions: 30 µM
# [4] = biological target: Sialic acid-binding Ig-like lectin 9 (Homo sapiens) (UniProt Q9Y336); assay: Hs-Siglec9 ALPHAscreen SOP 20170721; conditions: 10 µM
# Sequence of Sialic acid-binding Ig-like lectin 9 (Homo sapiens) (Q9Y336 whole entry): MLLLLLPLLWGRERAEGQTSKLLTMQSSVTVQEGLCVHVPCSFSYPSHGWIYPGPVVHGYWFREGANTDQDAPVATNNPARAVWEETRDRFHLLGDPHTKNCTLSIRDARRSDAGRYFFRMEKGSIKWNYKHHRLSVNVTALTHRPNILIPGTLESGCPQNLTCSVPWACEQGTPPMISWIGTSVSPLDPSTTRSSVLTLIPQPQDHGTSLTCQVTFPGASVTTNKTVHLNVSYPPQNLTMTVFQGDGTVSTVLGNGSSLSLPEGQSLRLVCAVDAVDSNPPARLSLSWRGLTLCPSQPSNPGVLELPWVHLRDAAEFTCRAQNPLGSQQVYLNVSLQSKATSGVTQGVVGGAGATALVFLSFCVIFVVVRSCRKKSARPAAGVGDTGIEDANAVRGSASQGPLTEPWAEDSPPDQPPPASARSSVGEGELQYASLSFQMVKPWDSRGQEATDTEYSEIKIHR
# Trypanosoma cruzi = assay: Trypanosoma cruzi phosphomannomutase and mannose-1-phosphate guanylyltransferase assay; assay type: functional; conditions: 10 µM
# [5] = biological target: T2, Arginase-2, mitochondrial (Homo sapiens) (UniProt P78540); assay: in vitro enzyme assay to detect the production of urea directly proportional to the activity of Arginase II; assay type: functional; conditions: 33.3 µM; note: in the data most compounds retested in dose-response had high values
# T2 sequence (whole entry): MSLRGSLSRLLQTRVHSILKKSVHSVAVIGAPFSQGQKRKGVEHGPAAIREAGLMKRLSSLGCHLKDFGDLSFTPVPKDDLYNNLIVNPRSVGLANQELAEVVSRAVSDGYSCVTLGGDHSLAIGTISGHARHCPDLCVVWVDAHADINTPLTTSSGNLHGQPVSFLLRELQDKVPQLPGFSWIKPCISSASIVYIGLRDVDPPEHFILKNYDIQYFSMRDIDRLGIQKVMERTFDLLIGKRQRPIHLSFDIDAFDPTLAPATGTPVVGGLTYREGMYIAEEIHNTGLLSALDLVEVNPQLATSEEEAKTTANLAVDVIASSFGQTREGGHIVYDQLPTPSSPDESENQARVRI
# [6] = biological target: T3, Proteasome subunit beta (Trypanosoma cruzi) (UniProt O96673); assay: Trypanosoma cruzi proteasome chymotrypsin-like activity (TcProtChymo) assay.; note: in the data most compounds retested in dose-response had high values; assay type: functional; conditions: 9.37 µM
# T3 sequence (whole entry): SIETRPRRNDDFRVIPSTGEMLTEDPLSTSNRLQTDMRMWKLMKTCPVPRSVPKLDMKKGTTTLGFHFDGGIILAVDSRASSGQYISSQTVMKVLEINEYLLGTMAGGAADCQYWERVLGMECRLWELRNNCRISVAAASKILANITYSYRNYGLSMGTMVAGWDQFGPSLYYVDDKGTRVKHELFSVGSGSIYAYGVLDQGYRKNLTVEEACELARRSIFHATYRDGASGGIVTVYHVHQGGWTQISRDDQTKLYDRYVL
# Homo sapiens = species: Homo sapiens; assay: To identify inhibition of the IFN signalling (Jak-Stat) pathway via expression of an eGFP reporter gene under the control of an IFN-stimulated response element (ISRE) containing MxA promoter.; assay type: functional; conditions: 30 µM
# [7] = biological target: T4, Tyrosyl-tRNA synthetase, putative (Trypanosoma cruzi (strain CL Brener)) (UniProt Q4DSP6); assay: Trypanosoma cruzi tyrosyl tRNA synthetase (TcYRS) _High Tyrosine SOP; assay type: functional; conditions: 30 µM; note: in the data most compounds retested in dose-response had high values
# T4 sequence (whole entry): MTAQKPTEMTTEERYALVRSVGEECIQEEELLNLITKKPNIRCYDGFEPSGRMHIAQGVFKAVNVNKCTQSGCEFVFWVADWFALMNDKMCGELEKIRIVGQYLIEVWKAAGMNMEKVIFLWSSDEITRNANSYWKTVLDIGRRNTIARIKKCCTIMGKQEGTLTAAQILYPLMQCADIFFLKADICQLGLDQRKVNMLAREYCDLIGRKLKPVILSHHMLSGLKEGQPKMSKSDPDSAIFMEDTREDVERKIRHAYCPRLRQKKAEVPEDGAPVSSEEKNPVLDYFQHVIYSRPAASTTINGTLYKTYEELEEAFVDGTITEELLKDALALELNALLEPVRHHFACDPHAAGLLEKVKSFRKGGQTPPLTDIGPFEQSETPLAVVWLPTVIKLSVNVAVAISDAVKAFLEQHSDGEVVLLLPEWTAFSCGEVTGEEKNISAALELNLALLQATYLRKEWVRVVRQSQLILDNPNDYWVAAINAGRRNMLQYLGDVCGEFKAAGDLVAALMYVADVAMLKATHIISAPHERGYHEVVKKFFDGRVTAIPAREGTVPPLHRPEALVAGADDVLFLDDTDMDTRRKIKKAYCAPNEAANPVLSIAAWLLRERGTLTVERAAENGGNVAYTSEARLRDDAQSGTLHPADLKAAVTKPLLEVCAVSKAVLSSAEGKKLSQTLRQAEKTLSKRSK
# [8] = biological target: T4, Tyrosyl-tRNA synthetase, putative (Trypanosoma cruzi (strain CL Brener)); assay: Trypanosoma cruzi tyrosyl tRNA synthetase (TcYRS) SOP; assay type: functional; conditions: 30 µM
# [9] = biological target: Chromo domain-containing protein 1 (Saccharomyces cerevisiae (strain ATCC 204508 / S288c) (Baker's yeast)) (UniProt P32657); assay: ScCHD-1 Enzyme Inhibition Assay; assay type: functional; conditions: 30 µM; note: in the data most compounds retested in dose-response had high values
# Sequence of Chromo domain-containing protein 1 (Saccharomyces cerevisiae (strain ATCC 204508 / S288c) (Baker's yeast)) (P32657 whole entry, the tested form may be a part): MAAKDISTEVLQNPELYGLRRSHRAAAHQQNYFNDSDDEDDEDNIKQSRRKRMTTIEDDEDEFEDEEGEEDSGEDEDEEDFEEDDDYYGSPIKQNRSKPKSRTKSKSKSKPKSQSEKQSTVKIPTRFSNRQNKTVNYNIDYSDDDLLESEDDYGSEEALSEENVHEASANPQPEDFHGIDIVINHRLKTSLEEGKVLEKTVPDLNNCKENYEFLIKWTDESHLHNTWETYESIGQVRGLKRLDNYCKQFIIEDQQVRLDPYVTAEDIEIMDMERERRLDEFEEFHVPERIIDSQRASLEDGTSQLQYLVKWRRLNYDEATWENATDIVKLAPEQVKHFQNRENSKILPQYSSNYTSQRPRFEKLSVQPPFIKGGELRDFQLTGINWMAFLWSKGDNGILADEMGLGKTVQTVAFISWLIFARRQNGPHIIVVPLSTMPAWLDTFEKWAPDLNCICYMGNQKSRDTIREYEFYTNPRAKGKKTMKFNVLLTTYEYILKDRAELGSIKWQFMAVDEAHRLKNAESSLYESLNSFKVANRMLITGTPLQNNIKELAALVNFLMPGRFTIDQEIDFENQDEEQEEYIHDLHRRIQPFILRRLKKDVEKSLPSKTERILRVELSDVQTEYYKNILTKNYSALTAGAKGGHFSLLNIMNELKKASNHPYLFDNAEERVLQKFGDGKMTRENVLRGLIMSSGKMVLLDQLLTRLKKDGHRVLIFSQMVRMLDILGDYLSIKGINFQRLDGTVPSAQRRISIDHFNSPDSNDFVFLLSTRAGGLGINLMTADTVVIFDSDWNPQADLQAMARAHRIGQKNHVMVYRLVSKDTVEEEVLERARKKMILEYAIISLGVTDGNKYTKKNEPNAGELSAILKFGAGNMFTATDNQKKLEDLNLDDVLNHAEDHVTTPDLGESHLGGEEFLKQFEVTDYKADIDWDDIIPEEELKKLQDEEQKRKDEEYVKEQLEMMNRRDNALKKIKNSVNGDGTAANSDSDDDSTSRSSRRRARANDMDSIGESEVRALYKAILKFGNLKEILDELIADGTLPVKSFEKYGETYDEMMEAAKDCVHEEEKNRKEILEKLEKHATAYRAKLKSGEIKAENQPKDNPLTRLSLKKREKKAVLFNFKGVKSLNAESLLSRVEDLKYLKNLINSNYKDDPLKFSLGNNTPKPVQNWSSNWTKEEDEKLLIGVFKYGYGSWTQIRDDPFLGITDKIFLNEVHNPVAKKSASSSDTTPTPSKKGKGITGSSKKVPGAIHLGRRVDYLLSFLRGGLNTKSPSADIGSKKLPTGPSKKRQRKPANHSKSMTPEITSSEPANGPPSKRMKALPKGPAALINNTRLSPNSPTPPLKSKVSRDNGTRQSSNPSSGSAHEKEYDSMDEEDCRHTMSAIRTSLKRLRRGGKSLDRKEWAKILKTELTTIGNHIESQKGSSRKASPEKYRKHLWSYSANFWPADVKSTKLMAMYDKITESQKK
SMILES,Percent Effect [1],Percent Effect [2],Percent Effect [3],Percent Effect [4],Percent Effect (Trypanosoma cruzi),Percent Effect [5],Percent Effect [6],Percent Effect (Homo sapiens),Percent Effect [7],Percent Effect [8],Percent Effect [9]
O=C(Nc1ccnc(OC2CCOC2)c1)c1cc(F)ccc1F (stereo unspecified),-5.45%,-1.39%,2.94%,5.39%,-1.65%,-2.65%,11.6%,2.19%,-5.26%,-10.3%,9.81%
COCCCN1CCCN(C(C)C(=O)Nc2ccnn2C(C)C)CC1 (stereo unspecified),0.586%,-2.7%,-1.72%,-1.48%,0.195%,2.08%,13.9%,-3.67%,4.95%,-3.66%,-4.29%
CC(c1nc(C2CC2)no1)N1CCN(c2ccc(C#N)cn2)CC1 (stereo unspecified),0.926%,2.63%,8.14%,5.94%,-4.58%,-4.73%,13.7%,10.8%,2.13%,7.79%,-2.39%
CCc1ncc2c(n1)CN(Cc1nc(-c3ccccn3)no1)CC2,-8.41%,15.8%,-29.3%,15.4%,11.7%,1.44%,2.79%,-20.6%,15.3%,25.9%,-10.3%
CCOC(=O)CCCNC(=O)CN1CCN(c2ncccn2)CC1,-2.22%,7.79%,-1.07%,5.04%,-3.64%,-112%,17.5%,2.75%,5.38%,8.64%,-0.631%
Cc1nc(C(=O)N2CCCC2c2c(C)nn(C)c2C)ccc1C#N (stereo unspecified),-5.64%,-1.27%,7.49%,4.58%,-2.36%,1.07%,16.1%,4.46%,0%,2.53%,10.7%
Cc1nc(CN2C(=O)CC[C@H]3[C@@H]2CCN3C(=O)c2ccsc2)cs1,2.29%,10.8%,2.71%,-8.13%,4.2%,-1.59%,28%,-19.9%,5.41%,15.4%,-0.758%
Cc1ccc(CN(C)C(=O)CN2CCOC(Cn3cncn3)C2)o1 (stereo unspecified),1.63%,15.2%,-6.86%,-11.8%,-7.46%,9.89%,13%,16.3%,5.42%,11.4%,-2.75%
O=C(c1ccc(F)cc1)N1CCN2C[C@H](OCc3ccccn3)C[C@H]2C1,-5.08%,8.11%,5.44%,-1.47%,-2.83%,1.59%,20.7%,-8.06%,7.57%,12.8%,1.66%
CC(C)Nc1nc(N2CCOCC2)nc2c1CN(CC(=O)N(C)C)CC2,-9.2%,0%,6.79%,-0.0149%,-0.591%,1.17%,-5.37%,15.8%,-1.06%,-3.85%,-5.05%
CN(C)c1nc2c(c(=O)[nH]1)CCN(C(=O)c1cccc3nccnc13)C2,1.03%,18.2%,-1.68%,4.82%,1.87%,-33.1%,19.1%,29.3%,8.6%,16.1%,-3.03%
CCN1CCOC(CNCc2ccccc2OCc2ccccn2)C1 (stereo unspecified),-2.71%,5.26%,-13%,-5.97%,-4.39%,3.24%,9.56%,9.07%,6.4%,13.6%,-8.14%
CSCc1cccc(S(=O)(=O)N2CCSCC2)c1,-2.31%,-1.33%,0.956%,1.81%,-4.91%,-4.05%,8.87%,4.39%,-16.9%,-2.56%,-9.22%
Cc1ccc(S(=O)(=O)N2C[C@H]3C[C@H](NC(=O)c4ccn(C)n4)[C@H]3C2)cc1,-7.65%,17.6%,-0.91%,4.49%,-0.395%,-3.48%,9.36%,16.8%,2.15%,9.09%,-25.8%
Cn1cc(S(=O)(=O)N2CCCC2CC(=O)c2cccs2)cn1 (stereo unspecified),2.62%,0%,0.659%,-5.21%,-5.79%,1.43%,14.8%,11.2%,2.65%,4.88%,-3.57%
CC(=O)N1CCN(C(=O)NCc2csc(Br)c2)CC1,-7.09%,2.7%,4.94%,5.56%,0.0929%,-0.554%,-3.77%,6.02%,7.92%,1.22%,-0.334%
CCCC(C)(C)NC(=O)c1ccc(CC2CC(=O)NC2=O)cc1 (stereo unspecified),-8.33%,8.22%,6.89%,23.9%,3.53%,2.27%,15.1%,13.9%,3.23%,10%,-5.88%
CN(Cc1ncc(C(C)(C)C)o1)C1CCCN(c2cccnn2)C1 (stereo unspecified),-2.8%,15.2%,-7.54%,-5.13%,3.49%,2.66%,13.2%,2.64%,12.3%,16.5%,-3.04%
Cc1ccc(C(=O)N2CCCC(NC(=O)C(C)C)C2)c(O)c1 (stereo unspecified),-4.49%,16.2%,-12.8%,11.8%,3.87%,-4.41%,11.9%,6.82%,8.37%,25.9%,-10.5%
COCC(=O)NC1CC2(CCN(Cc3ccco3)CC2)c2ccccc21 (stereo unspecified),-1.45%,2.7%,-1.83%,3.44%,-7.92%,2.23%,24.2%,4.53%,2.16%,5.13%,-3.97%
CCc1ccccc1C(=O)N1CCN(S(C)(=O)=O)[C@@H](C)C1,2.08%,2.74%,0.603%,7.54%,5.09%,3.18%,8.34%,-4.78%,1.07%,0%,-1.37%
